# Measured values reported in the supplement of paper PMC4166925.
# ± gives the standard deviation of the averaged measurements. Whole data set: some 33,000 sequences, median “E-score (dimensionless, -0.5 to 0.5)” near -0.046, cut for the highest 2% near 0.36. The full list was thinned out, with the highest values kept by preference.
# Test system: T1, SpTbr T-box DNA-binding domain (GST fusion)
# T1 sequence: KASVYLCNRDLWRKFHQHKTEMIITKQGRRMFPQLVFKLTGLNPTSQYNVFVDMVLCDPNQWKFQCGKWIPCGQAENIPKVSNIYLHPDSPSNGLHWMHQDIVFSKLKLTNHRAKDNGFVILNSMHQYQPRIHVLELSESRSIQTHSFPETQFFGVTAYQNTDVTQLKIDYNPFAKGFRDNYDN
# Assay: PBM E-score of 8-mer (E-score (dimensionless, -0.5 to 0.5)); Tbr is Tbrain of the sea star Patiria miniata (Pm) or the sea urchin Strongylocentrotus purpuratus (Sp); higher = stronger binding preference
# Conditions: the construct has about 5 more residues each side
# Method in brief: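 GST-fused Tbr T-box DNA-binding domains (the whole T-box plus about five flanking residues) were expressed in BL21 E. coli at 20 °C and purified by glutathione affinity chromatography. Universal Agilent oligonucleotide arrays were made double-stranded by primer extension, incubated with 200 nM protein in PBS (pH 7.5), then scanned and quantified. Every ungapped 8-mer was scored from probe intensities. The Universal PBM Analysis Suite gave each word an enrichment E-score, averaged over duplicate arrays.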
row,Sequence,PBM E-score of 8-mer
1,ACACCTTC,0.4746 ± 0.0017
2,ACGTGGGG,-0.127 ± 0.012
3,AAGCGCGC,0.0762 ± 0.0076
4,CATCACAC,0.451 ± 0.0075
5,GCCTCACA,0.292 ± 0.0099
6,CATGTCGA,-0.0673 ± 0.11
7,TATATGCA,-0.113 ± 0.014
8,ATTGTCGA,0.0605 ± 0.042
9,AAAGGTGA,0.316 ± 0.0022
10,GCCAGCGA,0.164 ± 0.098
11,GGTGCCTA,0.0923 ± 0.1
12,GCGCGAGC,0.298 ± 0.053
13,AGGCGTCG,0.349 ± 0.018
14,AGAGTTTC,-0.243 ± 0.052
15,GCTGGGCC,-0.144 ± 0.0084
16,CCTCGTTC,0.0141 ± 0.013
17,GCGCGAAC,0.439 ± 0.018
18,CGCGAGCA,0.275 ± 0.036
19,AGGTAAAA,-0.0157 ± 0.037
20,AGGTGTAC,0.294 ± 0.0088
21,CTTCGCGC,0.407 ± 0.032
22,CCGTGTGA,0.381 ± 0.017
23,CTCGCAGA,0.0495 ± 0.024
24,AGTTGTTG,0.245 ± 0.024

row,Sequence,PBM E-score of 8-mer
1,CGCCCGTC,0.0569 ± 0.029
2,AGAGTGTA,0.0671 ± 0.0042
3,CTCTCACA,0.3477 ± 0.0025
4,GCAGAAGA,-0.218 ± 0.017
5,CGCAGAGA,-0.217 ± 0.082
6,AACACCTG,0.463 ± 0.0057
7,ATGTGCTA,0.328 ± 0.024
8,ATTCACGC,0.424 ± 0.0061
9,CACCTGAA,0.29 ± 0.0089
10,GACCTCGC,0.0532 ± 0.0042
11,AGCACCGC,-0.0167 ± 0.064
12,GGGGAGCA,-0.25 ± 0.0084
13,GAAGTAAA,-0.281 ± 0.027
14,GGTAGGCA,-0.079 ± 0.028
15,CGCGTGAG,0.313 ± 0.0063
16,ATCGCGTA,0.13 ± 0.024
17,GCGACACA,0.31 ± 0.0039
18,TAACCTCA,-0.153 ± 0.018
19,AGTTCACG,0.338 ± 0.049
20,ATCAGGAC,-0.3 ± 0.086
21,CGGTGTTC,-0.0703 ± 0.07
22,CTGGCCCC,-0.113 ± 0.035
23,AAACAGCT,0.0803 ± 0.013
24,TAACACTA,0.373 ± 0.042

row,Sequence,PBM E-score of 8-mer
1,CCCGCCTA,-0.0474 ± 0.13
2,ACTCTCAC,0.285 ± 0.036
3,AGCAGATA,-0.195 ± 0.043
4,ATCACTTG,0.169 ± 0.064
5,GGAGCTGA,-0.203 ± 0.042
6,AACACCCC,0.39126 ± 9.9e-05
7,AGGTGCTC,0.012 ± 0.081
8,CGGTGGGA,0.00775 ± 0.037
9,ACACCTCT,0.479 ± 0.0083
10,AAAGGCTC,-0.214 ± 0.06
11,CGCAAGAC,0.07366 ± 4.2e-05
12,AGATGACG,0.125 ± 0.029
13,CACACACA,0.3384 ± 0.00066
14,AACTCACG,0.00507 ± 0.019
15,CGATGGAG,-0.131 ± 0.032
16,CTTGACGC,0.324 ± 0.011
17,CGTTAGGA,-0.0398 ± 0.0099
18,ACTGTTAT,0.152 ± 0.032
19,TGGTGCAA,0.214 ± 0.0077
20,CATTCACG,0.238 ± 0.024
21,CCTCCTAA,-0.2059 ± 0.001
22,CACACCAA,0.38 ± 0.017
23,ATCACCCC,0.232 ± 0.013
24,CACACGTC,0.451 ± 0.0092

row,Sequence,PBM E-score of 8-mer
1,ATTTGTGA,0.181 ± 0.085
2,AAGGTGGC,0.372 ± 0.0085
3,AGCATGGA,-0.0258 ± 0.071
4,CTGCCAAC,0.0901 ± 0.035
5,CAGAGTCG,0.144 ± 0.077
6,ACGCGAAC,0.276 ± 0.003
7,AATGGACC,-0.2776 ± 0.0022
8,CCACCTCA,0.172 ± 0.067
9,CAACACTA,0.264 ± 0.025
10,ACGAAAGT,0.00641 ± 0.0039
11,CGTGAGAC,0.2491 ± 0.0021
12,ATAGATCG,0.0137 ± 0.011
13,CCACCCTC,0.0803 ± 0.068
14,TGTGAAAA,0.394 ± 0.048
15,CGACCATC,0.0183 ± 0.023
16,ACGAGGTA,-0.0678 ± 0.011
17,ACAAGGTG,0.425 ± 0.0045
18,GCTACTAC,0.013 ± 0.035
19,AACCTTTC,-0.0391 ± 0.099
20,GAGACACA,0.15 ± 0.01
21,TGTGCAAA,0.225 ± 0.033
22,AGCTAACG,0.236 ± 0.016
23,AGTGCCAA,0.359 ± 0.0081
24,ATGACACC,0.4599 ± 0.0031

row,Sequence,PBM E-score of 8-mer
1,AAGTGCGA,0.483 ± 0.0069
2,ATCACGCA,0.19 ± 0.026
3,CGTGCGCA,0.155 ± 0.0026
4,ACGCCACT,0.285 ± 0.013
5,AGTGTCGG,0.36 ± 0.015
6,AACTCTTG,-0.0545 ± 0.035
7,CTATAGAG,-0.282 ± 0.072
8,AGCAACAG,-0.0121 ± 0.0042
9,CTTGACAC,0.436 ± 0.0093
10,GCCCAAGC,-0.24 ± 0.0088
11,ACCTTAGC,0.211 ± 0.014
12,AAGGTCAC,0.164 ± 0.036
13,CACCTACG,0.373 ± 0.0055
14,CACACCCA,0.421 ± 0.02
15,AGTGCGAC,0.341 ± 0.024
16,ACTGGCCA,0.0049 ± 0.016
17,ATAGAGCG,-0.0811 ± 0.011
18,AATCGCAC,0.4074 ± 0.00091
19,ATCACCTC,0.387 ± 0.0097
20,AAGGTGCC,0.364 ± 0.0073
21,AGGGTGCA,0.188 ± 0.025
22,CACAGCGC,0.0949 ± 0.014
23,CTGTACCA,-0.0774 ± 0.055
24,CACCTGCC,0.3954 ± 0.00044

row,Sequence,PBM E-score of 8-mer
1,AGGATGAT,-0.095 ± 0.066
2,AATTCGCA,0.321 ± 0.023
3,ACACCTTG,0.4831 ± 0.0013
4,CCGTGTTA,0.158 ± 0.029
5,AGGTGTAG,0.3922 ± 0.0034
6,TCGCGCCA,0.384 ± 0.009
7,GATGAGGC,-0.112 ± 0.027
8,ACGCTACG,0.102 ± 0.023
9,CCACGTGC,0.114 ± 0.074
10,GCATGCTA,0.00793 ± 0.094
11,ATTCGCGC,0.387 ± 0.012
12,TAAATGTA,-0.0999 ± 0.021
13,AGAGTGAC,0.145 ± 0.013
14,GCGTGTCA,0.313 ± 0.024
15,CCGTTAAC,0.228 ± 0.007
16,GGACCTCC,-0.327 ± 0.017
17,AACTTGTC,0.355 ± 0.03
18,TCCACGGA,-0.0375 ± 0.11
19,GCGCGTGA,0.344 ± 0.033
20,GGTTCGCA,0.378 ± 0.0054
21,ATACGCAC,0.153 ± 0.063
22,CATTAACA,0.329 ± 0.029
23,ATTCTACA,-0.0365 ± 0.019
24,CTGTTAGA,0.11 ± 0.12
